For 13 molecules, z-score and composite z-score results are on record in PubChem BioAssay.

A short description of assay [1]: optical density shifts of acrAB sulA E. coli – strain DRC41, OD650, 48 h, E. coli filamentation inducer project, primary screen (AID 1152).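 Note: E. coli MC1000 strain DRC41 lacking acrAB efflux pump and sulA.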 The note with it: higher = more signal, called active from +8 up or from −8 down.
Assay [2] is described as follows: probe aLefty1 binding on compound microarray – biochemical, small-molecule microarray, 635/667 nm fluorescence, primary screen (AID 1153).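 Note: score merges spot fluorescence with signal-to-noise ratio from the scanned slide images.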 The note with it: higher = more signal.
Assay [3] in a line: plasmodial surface anion channel blockers, osmotic lysis – cell-based, P. falciparum Indochina, OD700, 1 h, primary screen (AID 1154). The note with it: P. falciparum Indochina infected RBC osmotic lysis, higher = more signal, called active from +8 up or from −8 down.
The nature of assay [4]: plasmodial surface anion channel blockers, osmotic lysis – cell-based, P. falciparum Indochina, OD700, 2 h, primary screen (AID 1155).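 Note: lysis reports solute entry through the parasite surface anion channel PSAC.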 As to conditions: P. falciparum Indochina infected erythrocytes, higher = more signal, called active from +8 up or from −8 down.
Assay [5] can be described thus: changes in parasitized red cell lysis, either direction – P. falciparum Indochina, OD700, 3 h, PSAC antagonist project, primary screen (AID 1156). The note with it: P. falciparum-infected erythrocytes, osmotic lysis, higher = more signal, called active from +8 up or from −8 down.
The nature of assay [6]: plasmodial surface anion channel blockers, osmotic lysis – cell-based, P. falciparum Indochina, OD700, 18 h, primary screen (AID 1157). The note with it: P. falciparum Indochina infected erythrocytes, osmotic lysis OD700, 18 h; higher = more signal, called active from +8 up or from −8 down.
A short description of assay [7]: S6 kinase pathway phospho-S6 level changes – cell-based, A549, cytoblot, luminescence, serum-stimulated, primary screen (AID 1158).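 Note: serum-stimulated A549 lung adenocarcinoma cells; signal is phosphorylated S6 detected by cytoblot immunostaining with HRP secondary.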 The note with it: 5 h, higher = more signal.
Assay [8] concerns the target NADPH oxidase 2 (Homo sapiens) (UniProt P04839). Description: compounds shifting NOX2 Amplex Red fluorescence – cell-based, HEK293-NOX2, PMA-stimulated, NOX inhibitor project, primary screen (AID 1159). Note: test concentration not given here. As to conditions: 45 min, higher = more signal, called active from +8 up or from −8 down.
For assay [9], the target named is NADPH oxidase 4 (Homo sapiens) (UniProt Q9NPH5). Nature of the assay: compounds shifting NOX4 Amplex Red fluorescence – cell-based, HEK293-NOX4, tetracycline-induced, NOX inhibitor project, primary screen (AID 1160). The note with it: HEK293-NOX4, Amplex Red H2O2 fluorescence, 45 min; higher = more signal, called active from +8 up or from −8 down.
The target in assay [10] is NADPH oxidase 5 (Homo sapiens) (UniProt Q96PH1). Nature of the assay: compounds shifting NOX5 Amplex Red fluorescence – cell-based, HEK293-NOX5, NOX inhibitor project, primary screen (AID 1161). As to conditions: HEK293-NOX5, ionomycin, 45 min, higher = more signal.

The source made the active and inactive calls.

NADPH oxidase 5 (Homo sapiens), sequence (Q96PH1 whole entry, looked up): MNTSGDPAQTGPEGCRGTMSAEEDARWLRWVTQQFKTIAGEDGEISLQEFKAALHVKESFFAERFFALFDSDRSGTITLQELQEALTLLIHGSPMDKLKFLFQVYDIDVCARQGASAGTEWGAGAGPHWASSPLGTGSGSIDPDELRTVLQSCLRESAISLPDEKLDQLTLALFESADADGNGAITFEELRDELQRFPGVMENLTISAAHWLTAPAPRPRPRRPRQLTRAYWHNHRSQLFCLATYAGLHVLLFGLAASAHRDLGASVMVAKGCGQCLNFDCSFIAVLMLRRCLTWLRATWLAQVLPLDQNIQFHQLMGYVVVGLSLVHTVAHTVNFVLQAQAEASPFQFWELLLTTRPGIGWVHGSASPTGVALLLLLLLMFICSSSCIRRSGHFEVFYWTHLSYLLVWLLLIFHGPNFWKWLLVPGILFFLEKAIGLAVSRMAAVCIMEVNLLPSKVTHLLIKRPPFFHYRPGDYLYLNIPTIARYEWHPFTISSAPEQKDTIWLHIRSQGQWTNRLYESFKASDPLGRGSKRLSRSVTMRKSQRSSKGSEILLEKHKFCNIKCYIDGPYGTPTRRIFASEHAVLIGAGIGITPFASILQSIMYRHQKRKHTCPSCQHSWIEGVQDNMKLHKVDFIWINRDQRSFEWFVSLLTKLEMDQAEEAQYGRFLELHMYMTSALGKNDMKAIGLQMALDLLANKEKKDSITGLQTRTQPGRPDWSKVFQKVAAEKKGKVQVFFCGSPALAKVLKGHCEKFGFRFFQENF
NADPH oxidase 4 (Homo sapiens), sequence (Q9NPH5 whole entry, looked up): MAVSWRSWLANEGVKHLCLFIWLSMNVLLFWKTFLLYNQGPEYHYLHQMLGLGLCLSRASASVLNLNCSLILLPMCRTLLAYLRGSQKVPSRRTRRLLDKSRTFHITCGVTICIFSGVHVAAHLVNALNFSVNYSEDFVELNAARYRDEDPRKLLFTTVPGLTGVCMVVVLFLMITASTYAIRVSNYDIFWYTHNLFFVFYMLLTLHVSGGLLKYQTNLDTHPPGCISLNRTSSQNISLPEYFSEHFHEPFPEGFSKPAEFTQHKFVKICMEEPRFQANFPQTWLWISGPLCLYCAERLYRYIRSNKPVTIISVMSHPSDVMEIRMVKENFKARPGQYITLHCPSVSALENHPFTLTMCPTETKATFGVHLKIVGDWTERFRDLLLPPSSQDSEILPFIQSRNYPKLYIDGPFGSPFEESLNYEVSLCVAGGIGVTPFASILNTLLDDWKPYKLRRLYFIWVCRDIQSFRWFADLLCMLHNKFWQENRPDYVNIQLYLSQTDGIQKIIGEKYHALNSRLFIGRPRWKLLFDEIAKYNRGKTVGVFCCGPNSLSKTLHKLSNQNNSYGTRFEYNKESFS
NADPH oxidase 2 (Homo sapiens), sequence (P04839 whole entry, looked up): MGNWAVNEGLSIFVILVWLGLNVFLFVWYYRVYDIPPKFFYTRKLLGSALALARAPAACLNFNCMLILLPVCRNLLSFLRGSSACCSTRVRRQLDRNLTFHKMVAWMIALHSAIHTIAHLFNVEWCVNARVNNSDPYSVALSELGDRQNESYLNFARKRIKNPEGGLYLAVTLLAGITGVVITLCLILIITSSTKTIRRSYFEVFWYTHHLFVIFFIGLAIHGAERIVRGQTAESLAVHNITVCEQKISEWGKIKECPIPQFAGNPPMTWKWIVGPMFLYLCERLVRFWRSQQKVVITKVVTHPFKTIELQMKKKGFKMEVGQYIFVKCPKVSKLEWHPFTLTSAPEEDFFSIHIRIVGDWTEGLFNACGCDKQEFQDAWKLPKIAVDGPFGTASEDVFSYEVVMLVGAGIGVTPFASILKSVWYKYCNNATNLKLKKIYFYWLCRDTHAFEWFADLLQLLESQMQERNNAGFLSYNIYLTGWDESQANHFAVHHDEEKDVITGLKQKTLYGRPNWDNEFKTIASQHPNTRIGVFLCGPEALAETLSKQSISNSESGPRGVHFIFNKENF

With `C=CCNC(=O)[C@@H]1[C@H]2C(=O)O[C@H](c3ccccc3)[C@H](c3ccccc3)N2[C@H](c2ccc(O)cc2)[C@@]12C(=O)Nc1ccc(C#CC3=CCCCC3)cc12`, the z-score in [1] was -0.396 (inactive); in assay [3] it was 1.71 (inactive); in [4], 0.959 (inactive); in [5], -0.587 (inactive); in [6] it was 1.08 (inactive); in [7], -0.424. Also, the z-score in assay [8] was 1.51 (inactive); in [9] it was 0.391 (inactive); in assay [10], 0.578. In assay [2], the composite z-score turned out to be 1.56.
For `COc1ccc([Si](C)(C)[C@H]2[C@H](CCO)O[C@@]3(C(=O)N(Cc4ccccc4)c4ccc(NC(=O)[C@H](C)O)cc43)[C@@H]2C)cc1`, the z-score is -0.0149 (inactive) in assay [1]; 10.8 (active) in [3]; 2.73 (inactive) in [4]; 0.0811 (inactive) in [5]; 1.43 (inactive) in assay [6]; 0.0757 in [7]. The z-score is -0.699 (inactive) in assay [8], 0.488 (inactive) in [9] and 1.66 in assay [10]. The same molecule came in with a composite z-score in [2] of 0.013.
In the case of `O=C(NC1CC1)[C@@H]1c2ccccc2C(=O)N(C2CCCCC2)[C@H]1c1ccc(CO)cc1`, the z-score in assay [1] was 0.1 (inactive); in assay [3] it was 1.4 (inactive); in [4], 0.295 (inactive); in assay [5], 0.973 (inactive); in assay [6], 0.0604 (inactive); in assay [7] it was -0.0513. The z-score in [8] was 0.382 (inactive); in assay [9], 0.589 (inactive); in assay [10], 0.536. The composite z-score in assay [2] is -0.28.
`COc1cccc(C)c1NC(=O)O[C@H]1[C@H](OC(=O)Nc2ccccc2-c2ccccc2)[C@@H](OC(=O)Nc2ccccc2-c2ccccc2)[C@@H](OC)O[C@@H]1CO`: the z-score in assay [1] is -1.33 (inactive); in [3], 2.54 (inactive); in assay [4] it was 1.13 (inactive); in [5] it was -0.857 (inactive); in [6], 0.937 (inactive); in assay [7], -0.338. In addition, the z-score in [8] was -3.62 (inactive); in assay [9], -1.2 (inactive); in [10] it was -1.72. The same molecule yielded a composite z-score in assay [2] of 0.406.
In the case of `O=C1O[C@H](c2ccccc2)[C@H](c2ccccc2)N2[C@H]1[C@@H](C(=O)N1CCN(c3ncccn3)CC1)[C@]1(C(=O)Nc3ccc(C#CC4(O)CCCCCC4)cc31)[C@H]2c1ccc(O)cc1`, the z-score in assay [1] was 2.51 (inactive); in assay [3], 0.36 (inactive); in assay [4], 0.88 (inactive); in assay [5], 1.09 (inactive); in assay [6], 0.566 (inactive); in [7] it was 1.37. Besides, the z-score is 1.24 (inactive) in assay [8], 0.663 (inactive) in assay [9] and 1.22 in assay [10]. Moreover, in [2], the composite z-score was 0.0903.
For the molecule `CCCCCN1CC=CC23O[C@@H]4/C=C\CCCOC(=O)C4[C@H]2C(=O)N(CCO)[C@@H]3C1=O` (stereo not given in full), the z-score was 3.1 (inactive) in assay [1]; 0.592 (inactive) in [3]; 0.177 (inactive) in assay [4]; -0.608 (inactive) in assay [5]; -0.776 (inactive) in [6]; 1.48 in [7]. For the same molecule, the results for the z-score in [8], in assay [9] and in assay [10] were 0.88 (inactive), 0.261 (inactive) and 2.19, respectively. This molecule also had a composite z-score in assay [2] of -0.103.
`C=CC[C@@]1(C(=O)NCCCOC)N=C(c2ccc(OCCCO)cc2)O[C@@H]1c1ccccc1CN=[N+]=[N-]`: the z-score is 1.14 (inactive) in [1]; 22.3 (active) in [3]; 2.5 (inactive) in assay [4]; 0.493 (inactive) in assay [5]; -1.34 (inactive) in assay [6]; 0.812 in assay [7]. Further, the results for the z-score in assay [8], in assay [9] and in assay [10] were -0.477 (inactive), 0.648 (inactive) and -0.274, respectively. In assay [2], the composite z-score turned out to be 0.607.
Turning to `COCCOC(=O)N1C(=O)[C@@]2(c3cc(C#CCNC(N)=O)ccc31)[C@H](C(=O)N1CCN(c3ncccn3)CC1)[C@H]1C(=O)O[C@H](c3ccccc3)[C@H](c3ccccc3)N1[C@@H]2c1ccc(O)cc1`, the z-score is 0.03 (inactive) in assay [1]; 1.35 (inactive) in assay [3]; -0.136 (inactive) in assay [4]; 0.889 (inactive) in assay [5]; 0.539 (inactive) in assay [6]; -0.285 in assay [7]. The z-score in assay [8] is 0.806 (inactive); in assay [9], 0.432 (inactive); in assay [10], 0.31. The composite z-score in [2] is -0.514.
Regarding `O=C1C2C=CC(C(O)C(c3ccccc3)c3ccccc3)N(Nc3ccccc3F)C2C(=O)N1c1ccccc1` (stereo not given), the z-score in assay [1] is -1.6 (inactive); in [3], 2.23 (inactive); in [4] it was 1.25 (inactive); in assay [5], 0.663 (inactive); in assay [6] it was 0.852 (inactive); in assay [7] it was -0.799. The figures for the z-score in assay [8], in [9] and in assay [10] were -1.34 (inactive), -2.28 (inactive) and -1.87, respectively. The molecule also registered a composite z-score in [2] of 0.235.
Consider `COc1cccc(C)c1NC(=O)O[C@H]1[C@H](OC(=O)Nc2ccc3c(c2)OCO3)[C@H](OC(=O)Nc2ccc3c(c2)OCO3)[C@@H](OC)O[C@@H]1CO`, for which the z-score was -0.66 (inactive) in assay [1]; 10.7 (active) in assay [3]; 1.4 (inactive) in [4]; 1.14 (inactive) in assay [5]; 0.691 (inactive) in [6]; -0.0632 in assay [7]. Besides, the figures for the z-score in assay [8], in assay [9] and in assay [10] were -1.52 (inactive), -0.848 (inactive) and -1.37, respectively. The molecule further displayed a composite z-score in assay [2] of 0.855.
Take `COC(=O)C1=CC(CCCO)=CC(c2ccc(CN3CCCC3)cc2)N(C)C=C1C(=O)OC` (stereo not given): the z-score in assay [1] was 0.265 (inactive); in assay [3], 1.77 (inactive); in assay [4], 0.422 (inactive); in assay [5], 0.587 (inactive); in [6], 0.155 (inactive); in assay [7], -0.387. For the same molecule, the values for the z-score in assay [8], in [9] and in assay [10] were 0.452 (inactive), 0.225 (inactive) and 0.463, respectively. For the same molecule, the composite z-score in assay [2] worked out at 0.212.
Consider `C#CCN(C(=O)OC(C)(C)C)[C@H](CO)c1ccccc1`, for which the z-score in assay [1] is -1.15 (inactive); in assay [3] it was 1.57 (inactive); in assay [4], -0.0352 (inactive); in assay [5], -0.195 (inactive); in [6] it was 0.133 (inactive); in assay [7], 0.137. Moreover, the z-score in assay [8] is 0.441 (inactive); in assay [9], 0.469 (inactive); in assay [10], 0.745. For the same molecule, in assay [2], the composite z-score is -0.0536.
Turning to `CC[C@H]1C2=C3C(CC[C@H]4C(OCc5ccc(F)cc5C(F)(F)F)OC[C@](C)([C@@H]34)N(C(=O)OC(C)(C)C)C2)C(COC(C)=O)C1COC(C)=O` (stereo not given in full), the z-score in assay [1] was -2.44 (inactive); in assay [3] it was 0.408 (inactive); in assay [4], -0.248 (inactive); in assay [5] it was 0.483 (inactive); in assay [6], 0.323 (inactive); in assay [7] it was -0.772. The z-score is -1.05 (inactive) in [8], -2.56 (inactive) in [9] and -1.43 in assay [10]. The molecule further registered a composite z-score in assay [2] of 0.713.
